Screening results deposited in PubChem by National Center for Advancing Translational Sciences (NCATS).
Gal4-VP16 FLuc – VP16 counterscreen qHTS for inhibitors of ROR gamma transcriptional activity; Drosophila S2 Gal4-VP16 UAS-luciferase, luminescence, 20 h; Potency, µM (top dose mostly 53.6 µM), most hits filed as inhibitors; actives 3.5% (n = 310,000);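 further: Gal4-VP16 expression switched on by copper sulfate through the metallothionein promoter; nearly all actives have a fitted effect of over 50% in size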
RORg inh – qHTS for inhibitors of ROR gamma transcriptional activity. Nuclear receptor ROR-gamma (Mus musculus), P51450. Drosophila S2 Gal4-RORgamma UAS-luciferase reporter, 20 h. Potency, µM (highest dose often 53.6 µM), hits mostly inhibitors. actives 5.4% (n = 310,000). AID 2551, 2010; further: nearly all actives have a fitted effect of over 60% in size
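Drosophila S2 cells stably expressing Gal4-DBD/mouse RORγ fusion under metallothionein promoter plus UAS-luciferase; compound 1 h, then 700 uM CuSO4 induction for 20 h at ambient temperature; inhibition read as reduced luminescence.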
Six1-Eya2 inh – qHTS Assay for Inhibitors of the Six1/Eya2 Interaction. AlphaScreen GST-Six1/His-Eya2 binding, biochemical; active compounds read low. activity change, % (test concentration not listed). actives 0.56% (n = 360,000); in the data active means activity change below about -65%; inconclusive means mostly about -30% to -63%
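Homogeneous AlphaScreen proximity assay pairing GST-Six1 with His-tagged Eya2 (added as 5X mix: 250 nM and 500 nM) in 50 mM Tris pH 8.0, 300 mM NaCl, 1 mM TCEP. Glutathione donor and nickel acceptor beads; 1 h, 37 °C, dark.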
PKM2 act – qHTS Assay for Activators of Human Muscle isoform 2 Pyruvate Kinase | Pyruvate kinase PKM (Homo sapiens), P14618 | purified PKM2, Kinase-Glo ATP luminescence, activation; response scale: 0% is enzyme alone, no compound | Potency, µM (doses to about 57.5 µM), usual class: activators | actives 0.34% (n = 260,000); further: nearly all actives have a fitted effect of over 55% in size
Target sequence (P14618 whole entry, looked up, canonical isoform): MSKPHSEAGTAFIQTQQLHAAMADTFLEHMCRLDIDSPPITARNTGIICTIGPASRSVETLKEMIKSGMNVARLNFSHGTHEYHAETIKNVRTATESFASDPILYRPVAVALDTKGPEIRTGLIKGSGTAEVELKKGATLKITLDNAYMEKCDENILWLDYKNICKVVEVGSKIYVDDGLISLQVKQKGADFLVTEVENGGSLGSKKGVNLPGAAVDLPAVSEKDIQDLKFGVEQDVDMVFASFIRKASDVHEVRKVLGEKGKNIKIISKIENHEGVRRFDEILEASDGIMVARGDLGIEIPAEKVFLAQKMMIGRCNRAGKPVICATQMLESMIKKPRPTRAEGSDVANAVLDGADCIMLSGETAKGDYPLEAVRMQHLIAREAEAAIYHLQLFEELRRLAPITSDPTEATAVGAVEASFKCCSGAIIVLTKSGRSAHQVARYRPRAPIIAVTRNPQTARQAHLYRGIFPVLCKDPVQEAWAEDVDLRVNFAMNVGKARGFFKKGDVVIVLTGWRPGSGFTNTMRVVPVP
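ATP formation by purified human PK-M2, quantified via coupled luciferase luminescence after 1 h at room temperature with 0.1 mM ADP and 0.5 mM PEP final.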
CtBP-E1A blk – qHTS Assay for Inhibitors of the CtBP/E1A Interaction. AlphaScreen GST-E1A/His-CtBP binding, 1536-well; active compounds read low. AID 651724, 2012. activity change, % (test concentration not listed). CtBP / adenovirus E1A interaction (AlphaScreen). actives 0.49% (n = 340,000); in the data active means activity change below about -65%; inconclusive means mostly about -30% to -63%
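Protein mix (5X: 125 nM each GST-E1A, His-CtBP) was incubated with pinned compound 2 h at 37 deg C in dark, in 50 mM Tris pH 8.0 buffer with 300 mM NaCl. Glutathione donor and nickel acceptor beads followed; AlphaScreen signal read after 1 h.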
Numbers stand for hits; i = inactive; ? = inconclusive; nt = no result given; ! = a repeat was not active; [ ] = dose if it differs, or a comment. Shown are actives, neighbours in structure and some others; about 5.6% of the full set was active somewhere. Unless noted, the call rests on the fitted dose curve; in most records, active means well fitted curve in the direction sought with a large enough effect; inconclusive means small, poorly fitted or top-dose-only effect, or another doubt; inactive means no such curve, though single readings can be large; an effect the other way counts as inactive or inconclusive.

SMILES | Gal4-VP16 FLuc | RORg inh | Six1-Eya2 inh | PKM2 act | CtBP-E1A blk
CCOc1cc(C)cc2oc(=O)c3c(c12)CCCC3 | i | i | i | nt | i
CC1(O)C[C@]2(C)N(O)C3CCCC[C@@H]3N2O1 (some centres not stated) | i | i | i | i | i
CC12CCC3C4CCC(=O)C(O)=C4CCC3C1CCC2OC(=O)CCC1CCCC1 (configuration not stated) | i | i | nt | nt | nt
CC[C@@H]1CN2CCc3cc(OC)c(OC)cc3[C@H]2C[C@@H]1C[C@H]1NCCc2cc(OC)c(OC)cc21 | ? | 0.562µM | nt | nt | nt
CC(=O)Oc1c2c(c(CC=C(C)C)c3c1C(=O)C1=CC4CC5C(C)(C)OC(C/C=C(\C)C(=O)O)(C4=O)[C@]15O3)OC(C)(CCC=C(C)C)C=C2 (some centres not stated) | ? | 3.5µM | nt | nt | nt
C=C(C)C(=O)OCC1CO1 (configuration not stated) | i | i | nt | nt | nt
CC1CCCCC1n1c(-c2cccnc2)n[nH]c1=S (configuration not stated) | ? | 10µM | i | i | i
NC1=C(Br)C(=O)c2ccccc2C1=O | ? | ? | i | i | ?
CNC(=O)COC(=O)c1ccc(-c2nc3ccccc3s2)s1 | 0.316µM | 0.501µM | i | i | i
Cc1ccc(CNCCc2ccccc2F)cc1 | i | i | i | i | i
CC(C)CON=O | i | i | nt | nt | nt
COc1ccc(C(=O)O/N=C(/C(N)=O)P(=O)(OC(C)C)OC(C)C)cc1 | 7.9µM | 16µM | i | i | i
O=C1NC(=S)N(c2ccc(F)cc2)C(=O)/C1=C\c1ccoc1 | i | i | -72.3 | i | i
CC(c1nc2ccccc2c(=O)[nH]1)N(C)CCOc1ccc(Cl)cc1 (configuration not stated) | ? | 7.08µM | i | i | nt
COC(=O)C1CN(C#N)N(c2ccc(Cl)cc2)C12c1ccccc1-c1ccccc12 (configuration not stated) | 0.794µM | 0.562µM | i | i | i
CCOP(=O)(OCC)C(=Cc1cc(C(C)(C)C)c(O)c(C(C)(C)C)c1)P(=O)(OCC)OCC | i | ? | nt | nt | nt
O=C1NC(=O)N(c2ccc3c(c2)OCO3)C(=O)/C1=C/c1ccsc1 | i | i | i | i | i
Clc1cccc(/C=N\Nc2nccs2)c1 | ? | 11.2µM | i | i | i
NC(Cc1ccc(F)cc1)c1csc(Nc2ncccn2)n1 (configuration not stated) | nt | nt | ? | nt | -68
Cc1ccccc1CCNCc1cc2cccc(C)c2[nH]c1=O | 10µM | ? | i | i | nt
O=C1C=CC[C@@H]2[C@H]3CCCN4CCC[C@@H](CN12)[C@@H]34 | i | i | nt | nt | nt
Cc1ccccc1[N+](=O)[O-] | i | i | i | nt | i
CC1CC2OC2/C=C\C=C/C(=O)Cc2c(Cl)c(O)cc(O)c2C(=O)O1 (configuration not stated) | 10µM | 7.94µM | nt | nt | nt
O=[N+]([O-])c1ccc(O)c([N+](=O)[O-])c1 | 22.4µM | ? | i | nt | i
COC(=O)C(O)(c1ccc(NC(=O)Oc2ccccc2)cc1)C(F)(F)F (configuration not stated) | i | ? | i | i | i
CCCCn1nc(C)c(C(=O)O)c1Cl | i | i | i | i | i
CC[C@@H]1CN2CCc3cc(OC)c(OC)cc3[C@@H]2C[C@@H]1C[C@H]1NCCc2cc(OC)c(OC)cc21 | i | 1.12µM | nt | nt | nt
ClC(Cl)c1ccccc1 | i | i | nt | nt | nt
C[C@]12CC[C@H](O)C[C@H]1CCC1C2CC[C@]2(C)[C@@H](c3ccc(=O)oc3)C[C@H]3O[C@]132 (some centres not stated) | i | i | nt | nt | nt
CC(=O)Oc1ccc(Cl)c2cccnc12 | 0.708µM | 0.562µM | nt | nt | nt
